In PubChem BioAssay:
Values without a mark were called inactive. Active and inactive are the calls of the source. No stated cut-off is given here; in the data, active means inhibition above about 30%; inactive means the rest.

Test system: transactivating tegument protein VP16 (Human herpesvirus 1), Gal4-VP16 luciferase reporter
Experiment: VP16 transactivation inhibitors, counter-screen for SRC3 inhibitor project, cell-based, luminescence, high throughput (AID 588794)
Conditions: mammalian cells, VP16-driven luciferase reporter luminescence; at 3.6 µM; stronger effect = higher value

Row | SMILES | inhibition
1 | Cc1ccc(C(C)C)c(OCc2ccc(C(=O)N/N=C/c3cccc(O)c3O)cc2)c1 | 32.4% (active)
2 | Cc1cc([N+](=O)[O-])ccc1-c1ccc(C2Nc3ccccc3C(=O)N2O)o1 (stereo not given) | 1.31%
3 | COc1cccc2c1C(=O)c1c(O)c3c(c(O)c1C2=O)C[C@@](O)(C(=O)CO)C[C@@H]3O[C@H]1C[C@H](N)[C@H](O)[C@H](C)O1 | 87.7% (active)
4 | COc1cccc(/C=N/Nc2ccc([N+](=O)[O-])cn2)c1O | 10.2%
5 | Nc1ccc(C(=O)N/N=C\c2cc(N=Nc3cccc4ccccc34)ccc2O)cc1 | 17.7%
6 | CCn1nc([N+](=O)[O-])c(C(C#N)c2nc3cc(C(F)(F)F)ccc3s2)c(Cl)c1=O (stereo not given) | 12.3%
7 | COc1ccc(S(=O)(=O)/N=C2\C=C(Nc3ccc(O)cc3)C(=O)c3ccccc32)cc1 | 92.8% (active)
8 | COc1ccc(OC)c2[nH]c(C(=O)N/N=C/c3ccccc3O)cc12 | 39.2% (active)
9 | Oc1ccccc1N=Nc1nc(-c2ccccc2)c(-c2ccccc2)[nH]1 | 76.4% (active)
10 | Nc1ccc2c(c1)C(=O)C(=O)c1ccccc1-2 | 95.3% (active)
11 | CCN1/C(=C/C=C/c2oc3ccc(-c4ccccc4)cc3[n+]2CC)Oc2ccc(-c3ccccc3)cc21 | 95.4% (active)
12 | CCC(=O)Nc1nc(C)c(-c2csc(Nc3cccc(O)c3)n2)s1 | 47.6% (active)
13 | COc1ccc(-c2csc(NC(=O)c3ccccc3NS(=O)(=O)c3ccc(F)c(F)c3)n2)cc1 | 71.4% (active)
14 | COc1ccc(O)c(/C=N/NC(=S)Nc2cccc(S(=O)(=O)N(C)C)c2)c1 | 26.2%
15 | COc1ccc(/C=N/NC(=S)Nc2ccccc2[N+](=O)[O-])cc1O | -47%
16 | Brc1ccc(N/N=C(/N=Nc2nn[nH]n2)c2ccccc2)cc1 | 80.2% (active)
17 | Cc1cc(C)nc(SCc2ccc(C(=O)N/N=C/c3cccc(O)c3O)cc2)n1 | 38.9% (active)
18 | COC(=O)c1cc(C)nc2c1C(=O)C(=O)C=C2N1CCOCC1 | 54.7% (active)
19 | Cc1ccc(C(C)C)c(OCc2ccc(C(=O)N/N=C/c3ccc(O)cc3O)cc2)c1 | 78.3% (active)
20 | O=C1C(Nc2ccccc2)=C/C(=N/S(=O)(=O)c2cccs2)c2ccccc21 | 59.4% (active)
21 | CCN(CC)S(=O)(=O)c1ccc(N/N=C/c2ccc(O)cc2O)nc1 | 67.3% (active)
22 | COc1cccc(N2CCN(c3ncnc4c3[nH]c3ccc(F)cc34)CC2C)c1 (stereo not given) | 93.4% (active)
23 | O=c1c2ccccc2nc(N/N=C/c2c(O)ccc3ccccc23)n1O | 78.8% (active)
24 | Cn1nc(-c2ccccn2)nc2c(=O)n(C)c(=O)nc1-2 | 62% (active)
25 | N#C/C(=N\Nc1cccc([N+](=O)[O-])c1)C(=O)c1ccc(Br)cc1 | 26.8%
